GC-A act: GC-A (human) enzyme activation; HEK293 GC-A cells, cGMP TR-FRET, EC30 ANP; 0% at EC30 ANP, 100% saturating ANP; actives 0.14% (n = 370,000); activation, % at 10 µM; P16066; in the data active means activation above about 40%
NOD2-RIPK2 inh: inhibitors of human NOD2-RIPK2 interaction | CHO BLA complementation NOD2-RIPK2, CCF4 ratio | inhibition, % at 4.98 µM | actives 0.38% (n = 360,000) | AID 624267; in the data active means inhibition above about 21%;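 further: 0% = vehicle only and 100% = reference blocker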
Target sequence (O43353 whole entry, looked up): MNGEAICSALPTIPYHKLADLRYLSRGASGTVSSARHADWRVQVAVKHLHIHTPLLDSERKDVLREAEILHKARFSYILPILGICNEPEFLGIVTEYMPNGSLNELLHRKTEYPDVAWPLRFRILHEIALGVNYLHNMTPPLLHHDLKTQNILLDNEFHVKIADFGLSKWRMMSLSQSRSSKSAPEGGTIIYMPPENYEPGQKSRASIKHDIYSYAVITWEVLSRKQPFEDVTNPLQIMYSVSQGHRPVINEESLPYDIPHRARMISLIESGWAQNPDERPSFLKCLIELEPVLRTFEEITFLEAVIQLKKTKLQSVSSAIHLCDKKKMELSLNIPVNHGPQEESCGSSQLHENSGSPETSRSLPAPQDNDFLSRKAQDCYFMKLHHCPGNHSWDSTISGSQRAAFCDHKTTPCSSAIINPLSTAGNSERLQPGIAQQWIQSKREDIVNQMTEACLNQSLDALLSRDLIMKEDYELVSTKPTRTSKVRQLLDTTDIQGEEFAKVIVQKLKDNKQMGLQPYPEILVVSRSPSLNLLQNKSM
TLR4-MyD88 BLA: blocks binding of human TLR4 to MyD88. O00206+Q99836. HeLa CL3-4 TLR4/MyD88 BLA complementation, FRET ratio. inhibition, % at 8.4 µM. actives 0.18% (n = 200,000). AID 861; in the data active means inhibition above about 25%;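 further: 0% = vehicle and 100% = reference inhibitor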
Neddylation inh: cullin neddylation inhibition; inhibition, % at 25 µM; actives 0.58% (n = 360,000); TR-FRET cullin neddylation, biochemical; P61081+Q13564; in the data active means inhibition above about 36%
NPR2 activator: GC-B (human) receptor activation; P20594; actives 0.11% (n = 370,000); activation, % at 10 µM; AID 1920062; HEK293-GC-B cells, CNP EC30, cGMP TR-FRET; 0% at EC30 CNP, 100% saturating CNP;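 active means activation at 10 µM reaching about 35% in either raw or pattern-adjusted values, limit read from the data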
TLR9-MyD88 inh: TLR9-MyD88 interaction inhibition; CHO BLA complementation TLR9-MyD88, CCF4 FRET ratio; actives 0.21% (n = 340,000); inhibition, % at 4.98 µM; AID 504734;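 active means inhibition above the mean over all tested compounds plus 3 SD, cut at about 21% in these data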;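 further: 0% = DMSO only wells and 100% = clavulanate BLA inhibitor control wells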
TLR4 MyD88 cnf: TLR4-MyD88 interaction inhibition confirmed. shares compounds with TLR4-MyD88 BLA. HeLa CL3-4 BLA complementation, CCF4 FRET ratio. inhibition, % at 8.4 µM. actives 50% (n = 350);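 active means mean inhibition across three repeat runs above about 25% carried over from the earlier screen, limit read from the data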;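 further: plate controls were DMSO only for no effect and clavulanic acid blocking BLA at full dose for full effect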
BLA inhibitor ct: beta-lactamase inhibition flagged in TLR4-MyD88 counter-screen | shares compounds with TLR4-MyD88 BLA | HeLa BLA reporter, CCF4 FRET ratio | inhibition, % at 8.4 µM | actives 63% (n = 350) | AID 1237;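 active means mean inhibition over three repeats above about 26% taken from the earlier screen, limit read from the data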;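 further: HeLa cells stably expressing beta-lactamase reporter as counterscreen for TLR4-MyD88 inhibitors; 0% = DMSO and 100% = clavulanic acid full inhibition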
* = called active by the depositor; i = inactive; x = not tested or not shown. Sampled rows, rich in hits. Any-hit rate of the full collection: about 1.2%.

SMILES	GC-A act	NOD2-RIPK2 inh	TLR4-MyD88 BLA	Neddylation inh	NPR2 activator	TLR9-MyD88 inh	TLR4 MyD88 cnf	BLA inhibitor ct
O=c1c2ccccc2nc(/C=C/c2c[nH]c3ccccc23)n1CCO	5.6	4.0	26.2*	18.0	8.7	-4.6	-4.1	6.3
O=C(OCCN1C(=O)c2cccc3c(N4CCOCC4)ccc(c23)C1=O)c1cccc(Cl)c1	x	x	6.3	x	x	x	x	x
CCCCC(=O)Nc1sc2c(c1C(=O)OCC)CCC(C=O)=C2Cl	x	9.5	26.1*	x	x	18.8	38.3*	45.4*
COc1ccc(C(C)(O)c2nc(-c3cccc(F)c3)cs2)cc1 (configuration not stated)	-0.7	-6.8	x	-3.7	-0.6	x	x	x
COc1ccc(NC(=O)CSCC(=O)N2CCN(C(=O)c3ccco3)CC2)cc1	0.3	5.4	x	-23.4	1.7	5.2	x	x
CC1CCCCC1NC(=O)COC(=O)c1c2c(nc3ccccc13)/C(=C/c1ccco1)CC2 (configuration not stated)	-20.3	8.7	60.6*	3.4	-3.6	-11.9	49.2*	85.1*
CCOC(=O)C1=C(CSc2nc(-c3ccccc3)ccc2C#N)OC(N)=C(C#N)C1c1ccc(OC)cc1 (configuration not stated)	4.5	16.8	26.4*	33.3	-8.1	6.9	15.2	24.1
CC(C)CSC1=NSC2=NC(=O)/C(=C\c3coc4ccccc4c3=O)C(=N)N12	7.5	16.5	43.2*	39.0	-7.0	9.4	13.6	30.6*
Cn1c(Cl)cnc1C1CC(=O)c2cc(Cl)ccc2O1 (configuration not stated)	-21.8	4.5	26.9*	0.6	-19.4	3.0	-7.0	-16.8
Cc1cc(C)cc(-c2c(C(=O)c3ccc(Br)cc3)[nH]c(N)c2C(=O)NCc2ccc(Cl)cc2)c1	-17.8	x	x	x	-24.6	x	x	x
CCCCCn1nc(-c2ccccc2)c2nc3ccccc3nc21	1.5	8.7	44.1*	x	3.8	-3.9	51.5*	62.6*
CCCCOCCCNC(=O)C[C@H]1C[C@@]2(C(=O)OC)C(=C[C@H](C(C)(C)C)O[C@@H]2C)N(Cc2ccc(Cl)cc2Cl)C1=O	-9.2	x	x	x	-10.4	x	x	x
Cc1cc(=O)oc2cc(OS(C)(=O)=O)ccc12	0.1	-5.5	-23.9	9.5	1.8	-5.1	x	x
O=S1(=O)C=C(Sc2nc3ccccc3s2)c2ccccc21	x	x	25.7*	x	x	x	12.7	-19.3
COC(=O)c1ccc(-c2sc3nc(N4CCOCC4)c4c(c3c2N)CCCC4)o1	24.3	x	27.5*	x	14.4	x	23.8	51.9*
Cc1ccc(-c2cc(C(=O)Nc3ccccc3C)c3ccccc3n2)o1	0.7	-2.4	28.0*	-0.6	6.0	2.4	4.2	10.4
C[C@@H](CO)NC(=O)c1ccc2c3n(nc2c1)-c1ccccc1CO3	-2.9	-7.7	x	28.9	-3.0	3.4	x	x
COC(=O)[C@]12C[C@H](CC(=O)NCCc3ccccc3OC)C(=O)N(CCC3=CCCCC3)C1=C[C@H](C(C)C)O[C@@H]2C1CC1	1.1	x	x	x	-0.6	x	x	x
Nc1ncnc2c1ncn2[C@@H]1O[C@H](C(=O)N[C@@H](CCc2ccccc2)C(=O)N2CCN(CC(=O)N3CCCC3)CC2)[C@@H](O)[C@H]1O	2.9	x	x	x	3.0	x	x	x
O=C(CCCCCN1C(=O)C2C3C=CC(C3)C2C1=O)Nc1ccc2ncccc2c1 (configuration not stated)	3.1	x	x	x	-3.1	x	x	x
CC1CCC2(CCC(=O)N2CCCOC(=O)NC(C)(C)C)CC1 (configuration not stated)	0.4	x	x	x	3.8	x	x	x
O=C(COC(=O)c1c2c(nc3ccccc13)/C(=C/c1ccco1)CC2)NC1CCCC1	-20.8	1.7	45.1*	3.4	-3.6	18.7	44.5*	69.1*
COc1ccc(-c2cc(-c3nnc(SCC(=O)NC4CCCCC4)n3N)[nH]n2)cc1	-0.1	x	x	x	-6.1	x	x	x
CN(C)c1ccc(/C=N/NC(=O)CNC(=O)/C=C/c2ccccc2)cc1	-4.4	1.9	x	12.2	-2.1	0.1	x	x
COc1ccc(C2CC(=O)C(c3ccc(Cl)c(Cl)c3)=CN2Cc2ccccc2)cc1 (configuration not stated)	0.2	x	x	x	-1.4	x	x	x
SMILES	GC-A act	NOD2-RIPK2 inh	TLR4-MyD88 BLA	Neddylation inh	NPR2 activator	TLR9-MyD88 inh	TLR4 MyD88 cnf	BLA inhibitor ct
CCOC(=O)CC[C@@H]1CC[C@]2(CCCN(C(=O)c3ccccc3)C2)O1	6.0	x	x	x	3.6	x	x	x
CN[C@H]1C[C@H]2c3[nH]c4cccc(-c5ccc6c(c5)OCO6)c4c3CCN2C[C@H]1[C@H](C)O	0.8	x	x	x	-13.0	x	x	x
O=C1c2ccccc2/C(=C\c2ccc(Br)s2)N1c1ccccc1	-4.4	-1.3	x	-174.2	-18.2	-26.5	x	x
O=C(NC1CCCC1)C(C1CC1)n1c(-c2ccccn2)nc2ccccc21 (configuration not stated)	-9.7	2.6	x	33.8	-11.4	x	x	x
O=C(CCCn1c(=O)[nH]c2ccsc2c1=O)N1CCN(Cc2ccc3c(c2)OCO3)CC1	-4.5	1.4	26.4*	8.6	-1.7	-2.5	-1.5	7.3
COc1ccc(C2C=C(c3cccs3)Nc3nc(CCCO)nn32)cc1 (configuration not stated)	x	x	32.3*	x	x	x	32.9*	56.2*
Cc1sc2nc(CN3CCC(C)CC3)nc(Cl)c2c1C	1.2	x	28.1*	x	-0.5	x	31.8*	11.2
CC(C)OC(=O)/C(C#N)=C/c1ccc(-c2ccc(SC(F)F)cc2)o1	1.2	0.1	25.7*	x	-0.6	-0.4	3.5	21.1
O=C(Nc1nccs1)c1cccc(N2C(=O)c3cccc4c([N+](=O)[O-])ccc(c34)C2=O)c1	20.9	-4.2	28.1*	22.7	23.0	0.5	21.1	32.2*
CCC[C@H]1[C@@H](NC(=O)NCC)CC[C@@]23CCCN2C(=O)CCC[C@@H]13	-0.7	x	x	x	0.2	x	x	x
COC(=O)[C@]12C[C@H](CC(=O)NCCC(C)C)C(=O)N(CCC3=CCCCC3)C1=C[C@H](C(C)C)O[C@@H]2C1CC1	-3.8	x	x	x	-3.7	x	x	x
Cc1cc2nc(-c3ccc(=O)[nH]c3)n(C)c2cc1C	0.8	-3.9	x	27.9	-1.1	3.0	x	x
O=C1COc2ccc(C(=O)COC(=O)c3cnc(Cl)c(Cl)c3)cc2N1	8.9	-8.8	28.1*	0.4	5.0	-0.2	26.6*	-3.0
Cc1ccc(NC(=S)NC(=O)C2CCCC2)c(Br)c1	0.8	-0.6	x	-10.8	8.8	-7.7	x	x
COC(=O)[C@]12C[C@H](CC(=O)N3CCN(C(=O)c4ccco4)CC3)C(=O)N(Cc3ccco3)C1=C[C@H](C(C)(C)C)O[C@@H]2C	-11.5	x	x	x	-10.9	x	x	x
Cc1ccc(N=Cc2sc(O)c3ccccc23)cc1	-0.8	-5.2	39.3*	6.3	-5.2	19.2	17.6	52.0*
CN1CCN(Cn2cc(/C=C/C(=O)c3ccccc3)c3ccccc32)CC1	x	32.8*	27.8*	2.1	x	22.9*	15.6	34.0*
CC1=NOC(=O)/C1=C\c1ccc(-c2ccccc2Br)o1	23.4	-0.1	25.9*	-14.4	3.3	9.2	21.1	-17.7

Compound activity as filed in PubChem BioAssay.
